Results: PubChem BioAssay (Tox21)
Inconclusive results are not listed. Where a call stands in place of a potency, no number is given. Active and inactive are the calls of the source. Calls follow the shape of the full dose curve.

Target: Acetylcholinesterase (Homo sapiens) (UniProt P22303)
Experiment: Acetylcholinesterase (AChE) small molecule antagonists: colormetric cell-based qHTS assay (AID 1347395); also: nearly all actives have a fitted effect of over 30% in size
Details: SH-SY5Y cells AChE activity, colorimetric (Ellman); series mostly up to 115 µM
How it was run: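 SH-SY5Y cells; cpd 30 min 37 C; + DTNB/acetylthiocholine, 90 min 37 C; colorimetric thiocholine read; qHTS.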
Potency is read from the fitted curve at half-maximal effect.

Acetylcholinesterase (Homo sapiens), sequence (P22303 whole entry, looked up): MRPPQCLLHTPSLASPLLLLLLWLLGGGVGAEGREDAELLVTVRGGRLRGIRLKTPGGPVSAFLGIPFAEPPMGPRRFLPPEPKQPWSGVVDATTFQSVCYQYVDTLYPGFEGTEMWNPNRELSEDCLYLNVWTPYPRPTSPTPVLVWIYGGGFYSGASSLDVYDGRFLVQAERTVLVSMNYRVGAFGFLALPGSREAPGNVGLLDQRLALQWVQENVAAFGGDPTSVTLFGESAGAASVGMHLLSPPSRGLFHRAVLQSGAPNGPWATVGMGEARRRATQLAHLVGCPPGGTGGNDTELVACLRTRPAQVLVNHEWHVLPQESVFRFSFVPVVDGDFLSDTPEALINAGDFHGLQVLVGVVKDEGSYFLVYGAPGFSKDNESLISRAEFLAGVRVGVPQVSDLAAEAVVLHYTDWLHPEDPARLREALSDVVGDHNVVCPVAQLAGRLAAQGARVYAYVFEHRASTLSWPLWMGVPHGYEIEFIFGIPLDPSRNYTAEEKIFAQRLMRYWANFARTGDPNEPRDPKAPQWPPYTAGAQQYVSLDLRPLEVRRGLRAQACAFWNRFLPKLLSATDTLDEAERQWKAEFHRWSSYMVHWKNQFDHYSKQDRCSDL

Structure (SMILES)	Potency	activity, negative = inhibition
c1cnccn1	inactive	
NC(=O)Cn1c(=O)cc(CCN2CCN(c3nccc4sccc34)CC2)c2ccc(F)cc21	35.6 µM (active)	
CCOC(=O)c1ccc(C)cc1	inactive	
OC[C@H]1O[C@H](O[C@]2(CCl)O[C@H](CCl)[C@@H](O)[C@@H]2O)[C@H](O)[C@@H](O)[C@H]1Cl	inactive	
CC(Oc1cc(Cl)ccc1Cl)C(=O)O (centres undefined)	inactive	
CCc1cc2cc(OC)c(OC)cc2c(Cc2ccccc2)n1	inactive	
CCCCN(CCO)CCO	inactive	
c1ccc2c(c1)ccc1cc3c(ccc4ccccc43)cc12	inactive	
CCCCCCCCCCCCCCCCO	inactive	
O=S(=O)(O)c1cccc2c(S(=O)(=O)O)cccc12	inactive	
CCN(CCC#N)c1ccc(N=Nc2ccc([N+](=O)[O-])cc2)cc1	inactive	
O=C(O)CN(CCCN(CC(=O)O)CC(=O)O)CC(=O)O		0.786% [at 23.6 µM] (inactive)
CCCCCCC(C)(C)C(=O)O	inactive	
CC(C)(C)c1cc(CCC(=O)OCC(COC(=O)CCc2cc(C(C)(C)C)c(O)c(C(C)(C)C)c2)(COC(=O)CCc2cc(C(C)(C)C)c(O)c(C(C)(C)C)c2)COC(=O)CCc2cc(C(C)(C)C)c(O)c(C(C)(C)C)c2)cc(C(C)(C)C)c1O	inactive	
CC(=O)c1ccc(C)cc1	inactive	
CCc1cccc(O)c1	inactive	
Cc1nn(C)c(Oc2ccccc2)c1/C=N/OCc1ccc(C(=O)OC(C)(C)C)cc1	inactive	
COc1ccc(C(Cl)=C(c2ccc(OC)cc2)c2ccc(OC)cc2)cc1	inactive	
c1ccc(OCCOc2ccccc2)cc1	inactive	
